Read-out in one assay: TIMP1, TIMP1 (gene 7076)
In words: LTEA_HepaRG_TIMP1: Life Technologies and Expression Analysis (LTEA) Assay for TIMP1 using HepaRG (AID 2283534; active means hit-call score of the fitted dose curve at least 0.9, where 1 is the maximum; inactive means score below 0.9). The following applies: mRNA level, 48 h; actives raise or lower the signal. The method in brief: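 Bidirectional change in TIMP1 transcript versus 0.5% DMSO, measured by TaqMan qRT-PCR with three housekeeping genes for normalization. HepaRG human liver cells dosed 48 h in duplicate, top concentration 100 uM with half-log dilutions.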

Read-out in assay [1]: Tumor necrosis factor receptor 1 (TNFRSF1A), TNFRSF1A (gene 7132)
In words: LTEA_HepaRG_TNFRSF1A: Life Technologies and Expression Analysis (LTEA) Assay for Tumor necrosis factor receptor 1 (TNFRSF1A) using HepaRG (AID 2283535; active means hit-call score of the fitted dose curve at least 0.9, where 1 is the maximum; inactive means score below 0.9). The following applies: mRNA level, 48 h; actives raise or lower the signal. The method in brief: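 mRNA measured by qRT-PCR (TaqMan, Fluidigm arrays) against ACTB/GAPDH/POLR2A housekeepers after 48 h chemical exposure of HepaRG cells. Top concentration 100 uM, half-log 8-point series, duplicates; vehicle 0.5% DMSO, both fit directions.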

Read-out in assay [2]: Thyroid Hormone Responsive (THRSP), THRSP (gene 7069)
In words: LTEA_HepaRG_THRSP: Life Technologies and Expression Analysis (LTEA) Assay for Thyroid Hormone Responsive (THRSP) using HepaRG (AID 2283536; active means hit-call score of the fitted dose curve at least 0.9, where 1 is the maximum; inactive means score below 0.9). The following applies: mRNA level, 48 h; actives raise or lower the signal. Put shortly: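 Differentiated human HepaRG cells were exposed in duplicate for 48 h in serum-free induction medium to eight concentrations (top 100 uM, half-log steps, 0.5% DMSO). Expression was quantified by TaqMan qRT-PCR, normalized to ACTB, GAPDH and POLR2A, with bidirectional fitting against DMSO.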

Read-out in assay [3]: Cellular tumor antigen p53 (Homo sapiens) (UniProt P04637)
The assay is described as follows: LTEA_HepaRG_TP53: Life Technologies and Expression Analysis (LTEA) Assay for Tumor Protein P53 (TP53) using HepaRG (AID 2283537; active means hit-call score of the fitted dose curve at least 0.9, where 1 is the maximum; inactive means score below 0.9). The following applies: mRNA level, 48 h; actives raise or lower the signal. The method in brief:
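Differentiated HepaRG cells in serum-free induction medium exposed 48 h in duplicate to 8 half-log concentrations, top 100 uM, 0.5% DMSO. TP53 mRNA by TaqMan qRT-PCR (Fluidigm), normalized to ACTB, GAPDH, POLR2A; fitted bidirectionally versus DMSO.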

Read-out in assay [4]: UDP glucuronosyltransferase (UGT1A1), UGT1A1 (gene 54658)
In words: LTEA_HepaRG_UGT1A1: Life Technologies and Expression Analysis (LTEA) Assay for UDP glucuronosyltransferase (UGT1A1) using HepaRG (AID 2283538; active means hit-call score of the fitted dose curve at least 0.9, where 1 is the maximum; inactive means score below 0.9). To be noted: mRNA level, 48 h; actives raise or lower the signal. Put shortly: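 Differentiated human HepaRG cells in serum-free induction medium were exposed in duplicate for 48 h to eight half-log concentrations up to 100 uM in 0.5% DMSO. UGT1A1 mRNA was quantified by TaqMan qRT-PCR, normalized to ACTB, GAPDH and POLR2A, and fitted bidirectionally against DMSO.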

Read-out in assay [5]: UDP glucuronosyltransferase (UGT1A6), UGT1A6 (gene 54578)
In words: LTEA_HepaRG_UGT1A6: Life Technologies and Expression Analysis (LTEA) Assay for UDP glucuronosyltransferase (UGT1A6) using HepaRG (AID 2283539; active means hit-call score of the fitted dose curve at least 0.9, where 1 is the maximum; inactive means score below 0.9). The following applies: mRNA level, 48 h; actives raise or lower the signal. The method in brief:
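Expression was quantified by TaqMan qRT-PCR on Fluidigm arrays with ACTB/GAPDH/POLR2A normalization and bidirectional fitting against 0.5% DMSO. HepaRG cells (~100,000/well) were treated in duplicate for 48 h at eight half-log concentrations up to 100 uM in serum-free induction medium.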

Read-out in assay [6]: X-box binding protein 1 (XBP1), XBP1 (gene 7494)
In words: LTEA_HepaRG_XBP1: Life Technologies and Expression Analysis (LTEA) Assay for X-box binding protein 1 (XBP1) using HepaRG (AID 2283540; active means hit-call score of the fitted dose curve at least 0.9, where 1 is the maximum; inactive means score below 0.9). The following applies: mRNA level, 48 h; actives raise or lower the signal. The method in brief:
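XBP1 transcript by qRT-PCR (housekeeping-normalized: ACTB, GAPDH, POLR2A) after 48 h chemical treatment of HepaRG cells, 8-point half-log series topping at 100 uM, vehicle 0.5% DMSO. Gain and loss of signal fitted relative to DMSO.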

Assay [7] can be described thus: LTEA_HepaRG_LDH_cytotoxicity: Cytotoxicity Assessment in the Life Technologies and Expression Analysis (LTEA) Assay (AID 2283563).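 On AC50: LDH activity released into spent culture medium as a marker of cell death.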 Put shortly:
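LDH release into culture medium read after 48 h chemical treatment of HepaRG cells. Duplicate wells, eight-point half-log series topping at 100 uM, 0.5% DMSO vehicle and baseline.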

A short description of assay [8]: ATG_XTT_Cytotoxicity: Cytotoxicity Assessment in the Attagene TRANS-FACTORIAL HepG2 Assay (AID 2283584). The method in brief: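 Viability endpoint from XTT after 24 h chemical exposure of reporter-transfected human HepG2 liver cells; signal loss fitted relative to DMSO negative control.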
Assay [9] concerns the target Cellular tumor antigen p53 (Homo sapiens) (UniProt P04637). In words: TOX21_p53_BLA_p2_ratio: Tox21 HCT-116 p53 Agonism Beta-lactamase Assay, Ratio, Phase 2 (AID 2283592). The method in brief: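 Gain-of-signal p53 agonism was scored from the beta-lactamase FRET ratio (460/530 nm, 405 nm excitation) in HCT116 cells treated 16 h at 37C, 5% CO2, with DMSO serving as negative control and baseline.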

Assay [10] shares this target. The assay is described as follows: TOX21_p53_BLA_p3_ratio: Tox21 HCT-116 p53 Agonism Beta-lactamase Assay, Ratio, Phase 3 (AID 2283596). The method in brief: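 HCT116 p53-bla cells (4000/well) given compound in DMSO (217-fold dilution) after 5 h, incubated 16 h at 37C. CCF4-AM substrate 2 h at room temperature; 460/530 nm emission ratio, gain fitted against DMSO.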

The target is the same in assay [11]. The assay is described as follows: TOX21_p53_BLA_p5_ratio: Tox21 HCT-116 p53 Agonism Beta-lactamase Assay, Ratio, Phase 5 (AID 2283599). Put shortly: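 HCT-116 cells carrying a p53-inducible beta-lactamase reporter were seeded at 4000 cells/well and dosed after 5 h with compound in DMSO (217-fold dilution). After 16 h at 37C, CCF4-AM substrate was added for 2 h, and the 460/530 nm emission ratio was scored as gain-of-signal versus DMSO.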

For assay [12] the target is unchanged. The assay is described as follows: TOX21_p53_BLA_p4_ratio: Tox21 HCT-116 p53 Agonism Beta-lactamase Assay, Ratio, Phase 4 (AID 2283601). Put shortly: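 HCT116 cells carrying an inducible beta-lactamase reporter were plated at 4000 cells/well, rested 5 h, then exposed to compounds in DMSO (217-fold dilution) for 16 h at 37C. CCF4-AM substrate was loaded 2 h at room temperature; 460/530 nm emission ratio scored gain-of-signal versus DMSO.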

Assay [13] in a line: Tanguay_ZF_120hpf_MORT_legacy: (Legacy) Oregon State University Tanguay Lab 120 Hour Post-fertilization zebrafish Assay for Mortality (AID 2283633). The method in brief: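 Static waterborne exposure from 6 to 120 hpf at 28C of single dechorionated wild-type (5D) embryos per well, 0.64% DMSO final. Death recorded present/absent by brightfield at 24 and 120 hpf.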
Assay [14] in a line: Tanguay_ZF_120hpf_YSE_legacy: (Legacy) Oregon State University Tanguay Lab 120 Hour Post-fertilization zebrafish Assay for Yolk Sac Edema (AID 2283634). The method in brief: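 Presence or absence of yolk sac edema was recorded at 120 hpf in surviving larvae. These were wild-type Tropical 5D embryos, chorion removed at 4 hpf, held in static exposure at 28C from 6 hpf with 0.64% DMSO vehicle.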

The nature of assay [15]: Tanguay_ZF_120hpf_AXIS_legacy: (Legacy) Oregon State University Tanguay Lab 120 Hour Post-fertilization zebrafish Assay for Body Axis Malformation (AID 2283635). Put shortly:
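Binary scoring of axis defects at 120 hpf under brightfield, fitted positive versus DMSO. Tropical 5D embryos, chorion removed by pronase at 4 hpf, were singly exposed in sealed, dark plates at 28C from 6 hpf; DMSO 0.64% final.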

A short description of assay [16]: TOX21_p53_BLA_p2_viability: Viability Assessment in the Tox21 HCT-116 p53 Agonism Beta-lactamase Assay, Phase 2 (AID 2283591).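 Further: compound exposure lasted 16 h at 37 °C; actives lower the ATP signal meaning cytotoxicity.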 Put shortly: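 HCT-116 p53-bla cells (4000/well) rested 5 h at 37C, then received compounds in DMSO (217-fold dilution) for 16 h at 37C, 5% CO2. After the CCF4 read, CellTiter-Glo was added; ATP luminescence was read after 30 min at room temperature.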

A short description of assay [17]: TOX21_p53_BLA_p3_viability: Viability Assessment in the Tox21 HCT-116 p53 Agonism Beta-lactamase Assay, Phase 3 (AID 2283593).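 Further: cells exposed to compound for 16 h before reading.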 The method in brief:
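HCT-116 cells (4000/well) rested 5 h at 37C, then got DMSO compounds by pin tool (217-fold dilution) for 16 h at 37C, 5% CO2. After the bla read, CellTiter-Glo was added and luminescence read at 30 min, room temperature.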

Assay [18] can be described thus: TOX21_p53_BLA_p4_viability: Viability Assessment in the Tox21 HCT-116 p53 Agonism Beta-lactamase Assay, Phase 4 (AID 2283597).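 Further: hits lower the luminescence signal meaning cytotoxicity.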 The method in brief:
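Following a 16 h exposure at 37C, the treated HCT116 wells were first read for the FRET ratio. They were then lysed with CellTiter-Glo, and ATP luminescence was recorded after 30 min at room temperature.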

Assay [19] in a line: TOX21_p53_BLA_p5_viability: Viability Assessment in the Tox21 HCT-116 p53 Agonism Beta-lactamase Assay, Phase 5 (AID 2283600). The method in brief: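 After the 460/530 nm beta-lactamase measurement, the wells received an ATP-detection luciferase reagent; signal was read 30 min later at RT. Compound treatment lasted 16 h on cells pre-incubated 5 h post-seeding.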

Where “and” joins values, the source holds several entries; their conditions need not be identical. Equal values may be shown once. Results filed as inconclusive are left out. Where a structure was tested more than once in an assay, its records may differ in their call. Calls of active or inactive are those of the source. How the source made its calls, unless noted: active means hit-call score of the fitted dose curve at least 0.9, where 1 is the maximum; inconclusive means response in the unintended direction; inactive means score below 0.9.

Outcome and AC50 data for 6 compounds are collected here from PubChem BioAssay (EPA / NIEHS).

Sequence of Cellular tumor antigen p53 (Homo sapiens) (P04637 whole entry, looked up): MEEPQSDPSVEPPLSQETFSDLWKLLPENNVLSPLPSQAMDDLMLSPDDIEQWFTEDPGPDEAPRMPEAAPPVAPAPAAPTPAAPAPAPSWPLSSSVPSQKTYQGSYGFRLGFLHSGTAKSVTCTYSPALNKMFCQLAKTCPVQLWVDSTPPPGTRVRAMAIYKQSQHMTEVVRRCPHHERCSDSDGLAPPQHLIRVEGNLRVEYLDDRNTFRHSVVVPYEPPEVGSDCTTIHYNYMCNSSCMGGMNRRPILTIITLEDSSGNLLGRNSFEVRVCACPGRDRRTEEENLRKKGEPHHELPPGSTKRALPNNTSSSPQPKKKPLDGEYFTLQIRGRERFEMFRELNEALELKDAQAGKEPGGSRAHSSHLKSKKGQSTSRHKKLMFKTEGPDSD

As usually defined, the AC50 is the concentration giving half of the maximal activity seen. For the compound `O=C(c1ccc(O)cc1O)c1ccc(O)cc1O`, the outcome with TIMP1, TIMP1 (gene 7076) is “inactive”; in [1] it was “inactive”; in assay [2] it was “inactive”; in assay [3], “inactive”; in assay [4] it was “inactive”; in assay [5] it was “inactive”. Moreover, the call in assay [6], in assay [7], in [8], in assay [9], in assay [12] and in assay [13] was inactive. Also, the call in assay [14] and in assay [15] was inactive. The AC50 is 73.1 µM (active) in assay [9]; 73.8 µM (active) and 73.3 µM (active) in assay [10]; 76.4 µM (active) and 74.5 µM (active) in assay [11].

Turning to `CN(C)C(=O)Nc1ccc(Cl)c(Cl)c1`, the outcome is “inactive” in the assay with TIMP1, TIMP1 (gene 7076); “inactive” in assay [1]; “inactive” in assay [3]; “inactive” in assay [5]; “inactive” in assay [7]; “inactive” in assay [8]. In addition, the outcome in assay [16], in assay [9], in [17], in assay [10], in [18] and in assay [11] was inactive. In addition, the result in [19], in [12], in [13], in assay [14] and in assay [15] was inactive. Further, the values for the AC50 in [2], in assay [4] and in [6] were 27.2 µM (active), 23.5 µM (active) and 21.7 µM (active), respectively.

In the case of `C#CCOC(=O)[C@@H](C)Oc1ccc(Oc2ncc(Cl)cc2F)cc1`, the outcome in the assay with TIMP1, TIMP1 (gene 7076) is “inactive”; in assay [1] it was “inactive”; in assay [2] it was “inactive”; in assay [3], “inactive”; in assay [5], “inactive”; in assay [6], “inactive”. Also, the outcome in assay [7], in [16], in assay [9], in assay [17], in [10] and in assay [18] was inactive. Besides, the outcome in assay [11], in assay [19], in assay [12], in [13], in assay [14] and in assay [15] was inactive. In addition, the AC50 in [4] is 20.2 µM (active).

`O=C(c1ccccc1)C1CCCCC1`: the outcome is “inactive” with TIMP1, TIMP1 (gene 7076); “inactive” in assay [1]; “inactive” in assay [2]; “inactive” in assay [3]; “inactive” in [4]; “inactive” in assay [5]. Moreover, the compound was called inactive in assay [6], in assay [7], in assay [8], in [13], in [14] and in [15].

For `CCN(Cc1c(F)cccc1Cl)c1c([N+](=O)[O-])cc(C(F)(F)F)cc1[N+](=O)[O-]`, the outcome with TIMP1, TIMP1 (gene 7076) is “inactive”; in assay [1], “inactive”; in assay [5], “inactive”; in assay [6] it was “inactive”; in assay [7] it was “inactive”; in [8], “inactive”. Also, the compound was called inactive in assay [16], in [9], in assay [17], in [10], in assay [11] and in assay [19]. In addition, the outcome in assay [12], in assay [13], in assay [14] and in assay [15] was inactive. In addition, the AC50 in assay [2] is 22.8 µM (active); in assay [3], 30.3 µM (active); in assay [4], 7.12 µM (active); in assay [18], 26.3 µM (active).

`CC(=O)[C@H]1CC[C@H]2[C@@H]3CCC4=CC(=O)CC[C@]4(C)[C@H]3CC[C@]12C`: the half-maximal activity concentration (AC50) with TIMP1, TIMP1 (gene 7076) was 22.2 µM (active); in [1], 90.6 µM (active); in assay [4], 37.9 µM (active); in assay [5], 63.7 µM (active); in assay [7] it was 35.8 µM (active). The compound was classed as inactive in assay [2], in assay [3], in assay [6], in assay [8], in assay [16] and in [9]. The compound was called inactive in assay [17], in assay [10], in assay [18], in assay [11], in [19] and in assay [12]. Further, the compound was called inactive in assay [13], in [14] and in [15].
